# ssDAF-12 act – activates DAF-12 receptor from parasite S. stercoralis. AID 652126. activation, % at 6.8 µM. 370,000 tested, 1% active. HEK293 ssDAF-12/GRIP1 lit1-tk-luc reporter, luminescence; % of 3 µM dafachronic acid response;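 active = activation above the mean over all tested compounds plus 3 SD, cut at about 0.9% in these data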
# FXN GAA850 act – activators of GAA850 frataxin (FXN) promoter | 360,000 tested, 0.56% active | HEK293 lucGAA850 FXN promoter luciferase reporter, 24 h; percent of 10 µM SAHA response | activation, % at 6 µM | AID 540364;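 active = activation above the average of all compounds screened plus 3 SD, cutoff fixed separately per campaign, cut at about 7.5% in these data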
# hcDAF12 agonist – activates DAF-12 receptor from parasite H. contortus; HEK293 hcDAF-12 lit1-tk-luc reporter, luminescence; 0% DMSO, 100% Δ7-dafachronic acid; activation, % at 6.8 µM; 370,000 tested, 1.4% active; AID 652067;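 active = activation above the mean of all tested compounds plus 3 SD, cut at about 5.5% in these data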
# hgDAF12 agonist – activates the H. glycines DAF-12 receptor ligand-binding domain; HEK293 GAL4-hgDAF12 UAS-luciferase reporter, agonist luminescence; normalized to butyrate control; activation, % at 6.8 µM; 370,000 tested, 1.8% active;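 active = activation above a cutoff set at the mean of all screened compounds plus 3 SD, cut at about 10% in these data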
# DAX1 inh-1 – DAX1 (NR0B1) inhibition, primary screen. HEK293T StAR-luciferase reporter, SF-1/DAX-1 repression relief. inhibition, % at 6.8 µM. 370,000 tested, 1.1% active. AID 652010;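 active = inhibition above the mean over all tested compounds plus 3 SD, cut at about 3.6% in these data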;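 also: higher inhibition means more luminescence from relief of DAX-1 repression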
# DAX1 inh-2 – inhibitors of human orphan nuclear receptor DAX1 (NR0B1); HEK293 Gal4-DAX1 luciferase reporter, luminescence; inhibition, % at 6.75 µM; 340,000 tested, 0.99% active;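 active = inhibition above the mean over all tested compounds plus 3 SD, cut at about 4.2% in these data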;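 also: inhibition shows as a rise in luminescence from relieved DAX1 repression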
# Target sequence (P51843 207-470 limits assumed): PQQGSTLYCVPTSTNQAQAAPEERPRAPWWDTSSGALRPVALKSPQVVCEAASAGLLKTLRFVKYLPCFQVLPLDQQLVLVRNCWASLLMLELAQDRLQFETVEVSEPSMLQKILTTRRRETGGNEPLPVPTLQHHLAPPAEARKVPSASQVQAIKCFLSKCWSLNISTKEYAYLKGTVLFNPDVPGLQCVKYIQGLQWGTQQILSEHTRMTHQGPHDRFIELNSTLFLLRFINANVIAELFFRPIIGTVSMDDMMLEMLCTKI
# Hits are given with their value; i = inactive; nt = no result shown. Shown are actives, neighbours in structure and some others; about 4.5% of the full set was active somewhere.
SMILES,ssDAF-12 act,FXN GAA850 act,hcDAF12 agonist,hgDAF12 agonist,DAX1 inh-1,DAX1 inh-2
CC1(C)CC(=O)C2=C(C1)OC(N)=C(C#N)C2c1ccc2c(c1)OCO2 (stereo unspecified),i,i,i,i,i,i
CN(CCc1ccccn1)C(=O)c1ccc2c(c1)ncn2C1CCCCC1,i,nt,i,i,i,nt
CCCc1cc(C(=O)NC2CCCCC2)no1,i,i,i,13,i,i
O=C(Nc1ccncc1)c1cccc(F)c1,i,i,i,i,i,i
COc1cccc(NC(=O)Nc2cccc(C)n2)c1,i,i,i,12,i,i
O=C(N/N=C/c1c[nH]c2ccccc12)c1ccccc1Cl,i,i,i,i,i,i
COc1cc(C=O)ccc1OCc1ccc(Cl)nc1,i,i,i,11.4,i,i
O=c1cc(-c2ccc(O)cc2)oc2ccccc12,i,i,i,i,i,i
CC(C)(C)n1ncc2c(=O)n(CC(=O)NCc3ccccc3Cl)cnc21,i,i,6.1,i,i,i
Cn1c2ccccc2n2c(=O)cc(-c3ccccc3)c(C#N)c12,i,i,i,i,i,5.4
Cc1ccc(/C=C/c2nnc(-c3cccc(C)c3)o2)cc1,i,i,i,i,i,i
C[C@@H]1CCCN1c1ccc2c(c1)O[C@H]1CCN(C1)S2(=O)=O,i,nt,i,i,i,nt
Cc1nc2c(C)cccn2c1/C(O)=C1\C(=O)C(=O)N(CCN(C)C)C1c1ccccc1 (stereo unspecified),1.0,i,i,i,i,5.8
Cc1ccc(C(=O)/C=C/c2cn(CN3CCN(C)CC3)c3ccccc23)cc1,i,i,i,13,i,i
CCOC(=O)c1cccc(NC(=O)CN(C)S(=O)(=O)c2ccc(F)cc2)c1,i,nt,i,i,i,nt
O=[N+]([O-])c1ccc(S(=O)(=O)Nc2ccc(S(=O)(=O)N3CCCC3)cc2)cc1,i,i,i,i,i,i
O=[N+]([O-])c1ccc(C2CN=C(Nc3ccccc3)S2)cc1 (stereo unspecified),i,i,i,i,i,i
Cc1onc(C(=O)N2CCN(C(c3ccc(Cl)cc3)c3ccc(Cl)cc3)CC2)c1[N+](=O)[O-],i,nt,i,i,nt,nt
Cc1ccnc(NC(=O)CNC(=O)c2ccco2)c1,i,i,i,i,3.8,i
O=C(C1CCC(CNc2c(N3CCCCC3)c(=O)c2=O)CC1)N1CCCC1 (stereo unspecified),i,i,i,i,i,5.5
N#CCC(=O)N/N=C\c1ccccc1OC/C=C/c1ccccc1,i,i,i,i,4.3,i
COc1ccc(CNC(=O)CN(c2cccc([N+](=O)[O-])c2)S(C)(=O)=O)cc1,i,i,i,13.2,i,i
COc1ccc(/C=C2\SC(N)=NC2=O)cc1Br,i,i,i,i,i,i
CC(=O)c1ccc(-c2ccc(C(=O)N3CCCc4ccccc43)o2)cc1,1.8,i,i,i,i,i
O=S1(=O)c2c(cccc2N2CCC[C@@H]2CO)O[C@H]2CCN1C2,i,nt,i,i,i,nt
SMILES,ssDAF-12 act,FXN GAA850 act,hcDAF12 agonist,hgDAF12 agonist,DAX1 inh-1,DAX1 inh-2
CC(=O)N1CCN(c2ccc(N3CCN(Cc4ccccc4)[C@@H](C)C3)c(C)c2)[C@H](C)C1,i,nt,i,i,i,nt
CC1CCN(C(=O)c2cc(-c3ccc4c(c3)OCO4)on2)CC1,i,i,i,11.6,i,i
Cc1ccc2cc(C#N)c(N3CCN(C(=O)c4cccs4)CC3)nc2c1,i,i,6.5,i,i,i
Cc1ccc(-c2nnc(/C=C/c3ccccc3)o2)cc1,i,i,i,11,i,i
COCCCN1C(=O)[C@H](CC(=O)NCc2cccc(C(F)(F)F)c2)[C@]2(C(=O)OC)CCCCC=C12,i,nt,i,i,i,nt
CC(C)CN(C)C(=O)CCc1nnc(Cc2cccc(C(F)(F)F)c2)o1,i,i,i,11,i,i
Cc1cc(C)cc(NC(=O)N2CCN(Cc3nc4ccccc4c(=O)[nH]3)CC2)c1,i,nt,i,i,i,nt
COc1ccc(NC(=O)CN(C)C(=O)Cc2ccc(S(=O)(=O)N3CCOCC3)s2)cc1,i,i,i,i,4.4,i
O=C(c1ccccc1)c1cccc[n+]1[O-],i,i,i,i,i,6.2
O=C(NCCc1ccccc1)c1ccc(-c2ccccc2C(F)(F)F)o1,i,nt,i,i,i,nt
O=C(CSc1nnc(-c2cccnc2)n1C1CCCCC1)NC1CCCCCC1,i,nt,i,i,i,nt
C=CCSc1nc2ccccc2c2nc(-c3ccccc3)nn12,i,i,i,i,i,4.7
Cc1ccc(-c2nc3ncccc3o2)cc1N,i,i,5.8,i,i,i
CCCC1CCC2(CC1)CCC2OC(=O)Nc1ccccc1C (stereo unspecified),i,nt,i,i,nt,nt
COc1ccccc1N1CCN(/N=C/c2cccc(O)c2)CC1,i,i,i,12.0,i,i
Cc1ccc(O)c(-c2cc(-c3cccc(F)c3)n[nH]2)c1,i,i,i,i,i,i
Cc1ccc(-c2nc(CS(=O)(=O)CC(=O)NCCCN(Cc3ccccc3)C(C)C)c(C)o2)cc1,i,i,i,i,i,i
CCOC(=O)c1sc(NC(=O)CN2CCN(c3ccc(OC)cc3)CC2)nc1C,1.8,i,i,i,i,i
COc1ccc(-c2ccc(SCC(=O)c3cccs3)nn2)cc1,i,i,i,i,i,i
COc1ccc(NC(=O)/C(C#N)=C/c2ccc[nH]2)c(OC)c1,i,i,6.5,i,i,i
Cc1cccc(NC(=O)c2onc3c2CCCC3)c1C,i,i,i,11,i,i
O=C(NCc1csc(-c2cccs2)n1)c1cccc(Cl)c1,i,i,i,i,i,4.4
C/C(=N\Nc1ncc(Cl)cc1Cl)c1ccc2c(c1)OCO2,i,i,i,i,i,i
N/C(=N\OC(=O)Cc1ccccc1[N+](=O)[O-])c1ccncc1,i,i,i,i,i,i
Cc1ccc(NC(=O)C(C)SCc2nc3sc4c(c3c(=O)[nH]2)CCCC4)nc1 (stereo unspecified),i,i,i,i,i,i
Cc1ccccc1-c1ccc(/C=C2/SC(N3CCOCC3)=NC2=O)o1,i,i,i,i,i,5.4
CC(=O)NC(CC(=O)OCC(=O)NCCc1ccccc1)c1ccccc1 (stereo unspecified),i,i,i,i,i,i
CCC(=O)N1CCc2cc(S(=O)(=O)CCC(=O)Nc3ccc(C(C)=O)cc3)ccc21,i,i,i,i,i,i
C#CCOCCOCCOCCNc1nc(N2CCN(C(=O)Cn3cc(CCCN=C(N)N)nn3)CC2)nc(N2CCN(C(=O)[C@H](CCCCN)n3cc(CCCC)nn3)CC2)n1,i,i,i,12.0,i,i

# Source: PubChem BioAssay
